For this test, the system named is FaDu. Kind of test: mitochondrial oxygen consumption rate normalised to cell number, Z score vs plate DMSO wells; higher = higher oxygen consumption (negative = OCR reduction). The conditions noted are these: treatment time 24 h, assay medium: 5 mM glucose, 5 mM pyruvate, 4 mM glutamine. As to the method: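 Secondary screen: FaDu cells were incubated 24 h with the top 130 primary hits at 0.08, 0.4, 2 or 10 uM. Mitochondrial-specific OCR (basal minus antimycin A) was measured on a Seahorse XF96 in medium with 5 mM glucose, 5 mM pyruvate and 4 mM glutamine and normalised to Hoechst cell number. OCR score = (OCR - mean of plate DMSO wells) / SD of plate DMSO wells. Three repeats.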

The values that follow come from the supplement of paper PMC4962491.

± gives the standard deviation of the averaged measurements.
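Further: compound exposure in DMEM (4 mM L-glutamine, 5 mM glucose), antimycin A injected at 2 µM after the basal reading and its residual OCR subtracted from basal.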

In the case of `O=C(O)c1cc(/N=N/c2ccc(O)c(C(=O)O)c2)ccc1O`, the “mitochondrial oxygen consumption rate normalised” value (0.08 µM) stood at 0.0704 ± 1.6, the “mitochondrial oxygen consumption rate normalised” value (0.4 µM) is 0.359 ± 0.82, the “mitochondrial oxygen consumption rate normalised” value (2 µM) is -0.373 ± 1.2 and the “mitochondrial oxygen consumption rate normalised” value (10 µM) is -0.951 ± 2.1.
`C[n+]1cc2c3c(ccc2c2ccc4cc5c(cc4c21)OCO5)OCO3`: the “mitochondrial oxygen consumption rate normalised” value is 0.385 ± 0.96 (0.08 µM), 0.59 ± 0.68 (0.4 µM), -0.66 ± 2.1 (2 µM) and -3.47 ± 3.3 (10 µM).
In the case of `CCN(CC)CCCC(C)Nc1ccnc2cc(Cl)ccc12` (stereo unspecified), the “mitochondrial oxygen consumption rate normalised” value by setting is: (0.08 µM) 0.223 ± 1.1; (0.4 µM) 1.56 ± 0.35; (2 µM) -0.792 ± 0.8; (10 µM) 0.482 ± 1.1.
Take `CN(C)c1ccc2nc3ccc(=[N+](C)C)cc-3sc2c1`: the “mitochondrial oxygen consumption rate normalised” value was 0.933 ± 1.1 (0.08 µM), 1.47 ± 0.68 (0.4 µM), -2.4 ± 1.5 (2 µM) and -2.94 ± 3.9 (10 µM).
In the case of `Cc1cc(/C=C/c2ccc3cc(N(C)C)ccc3[n+]2C)c(C)n1-c1ccccc1`, the “mitochondrial oxygen consumption rate normalised” value by setting is: (0.08 µM) -1.73 ± 1; (0.4 µM) -11.7 ± 0.64; (2 µM) -13.47 ± 0.04; (10 µM) less than -13.8.
The corresponding values for `O=C(O[C@H]1CN2CCC1CC2)N1CCc2ccccc2[C@@H]1c1ccccc1` are 1.08 ± 2.1, 0.729 ± 0.44, 0.566 ± 1.2 and -0.974 ± 1.9.
Turning to `CN1[C@@H]2CC[C@H]1C[C@@H](OC(=O)c1c[nH]c3ccccc13)C2`, the “mitochondrial oxygen consumption rate normalised” value was 0.168 ± 1.4 (0.08 µM), 1.48 ± 0.79 (0.4 µM), -0.138 ± 1.6 (2 µM) and -1.06 ± 2.5 (10 µM).
The corresponding values for `C#C[C@]1(O)CC[C@H]2[C@@H]3CCC4=CC(=O)CC[C@@H]4[C@H]3CC[C@@]21CC` are 0.538 ± 0.4, 1.49 ± 0.65, 1.15 ± 0.96 and 1.62 ± 1.1.
In the case of `CC(C)(C)CC(C)(C)c1ccc(OCCOCC[N+](C)(C)Cc2ccccc2)cc1`, the “mitochondrial oxygen consumption rate normalised” value is -0.0571 ± 1.2 (0.08 µM), 0.0149 ± 0.7 (0.4 µM), -6.66 ± 0.41 (2 µM) and -13 ± 0.41 (10 µM).
Regarding `Cc1cc(=O)[nH]c(=S)[nH]1`, the “mitochondrial oxygen consumption rate normalised” value by setting is: (0.08 µM) -1.18 ± 0.93; (0.4 µM) -0.337 ± 0.83; (2 µM) -1.08 ± 0.99; (10 µM) 0.503 ± 0.66.
The corresponding values for `C=CCOC(Cn1ccnc1)c1ccc(Cl)cc1Cl` (stereo unspecified) are -0.655 ± 2.4, 0.416 ± 2.9, -0.3 ± 1.2 and -0.245 ± 0.57.
The corresponding values for `N=C(N)c1ccc(OCCCCCOc2ccc(C(=N)N)cc2)cc1` are 0.754 ± 1.1, -0.0335 ± 0.92, -2.03 ± 2.2 and -6.65 ± 1.6.
The corresponding values for `CCCCCCCCCCCCCCCCCCCCCCO` are 0.402 ± 1.5, 0.592 ± 1.3, 0.538 ± 0.35 and -0.999 ± 1.9.
Consider `COc1c2occc2cc2ccc(=O)oc12`, for which the “mitochondrial oxygen consumption rate normalised” value is -0.411 ± 1.2 (0.08 µM), 0.146 ± 0.75 (0.4 µM), -0.807 ± 2.3 (2 µM) and -1.8 ± 2.2 (10 µM).
